Where “and” joins values, the source holds several entries; their conditions need not be identical. Equal values may be shown once. Screen size: about 5,500 compounds; about 2,000 (36%) were called active. Roughly 18% stayed inconclusive and do not appear here. No stated cut-off is given here; in the data, active means normalized growth mostly below about 0.91 (no sharp cut-off); inconclusive means no clear call, values can overlap the other calls; inactive means mostly above about 0.92. Some of the results follow.
Experiment: chemical genetic growth profiling, strain panel (AID 1159580);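 further: tested at 20 µM; growth read once vehicle control cultures reached saturation at 30 °C; 1 = growth at the plate median or of vehicle wells; lower values mean less growth of the strain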
Conditions: S. cerevisiae deletion strains, growth OD

Measured: normalized growth

C[N+](C)(C)CC(O)CC(=O)O (stereo unspecified)
inactive: locus YAL013W, strain DEP1, hits give low values 1.02 | locus YAL021C, strain ccr4, hits give low values 1.01 | locus YAL026C, strain drs2, hits give low values 0.982 | locus YAL030W, strain snc1, hits give low values 0.982 | locus YBL061C, strain skt5, hits give low values 0.977 | locus YBR009C, strain hhf1, hits give low values 1 | locus YBR021W, strain FUR4, hits give low values 0.992 | locus YBR023C, strain chs3, hits give low values 0.985 | locus YBR171W, strain sec66, hits give low values 0.981 | locus YBR229C, strain ROT2, hits give low values 1 | locus YBR231C, strain swc5, hits give low values 0.974 | locus YBR279W, strain paf1, hits give low values 0.998 | locus YCL011C, strain gbp2, hits give low values 0.978 | locus YCL016C, strain dcc1, hits give low values 0.96 | locus YCL029C, strain bik1, hits give low values 1 | locus YCL069W, strain vba3, hits give low values 0.981 | locus YCR088W, strain abp1, hits give low values 0.986 | locus YDL005C, strain med2, hits give low values 0.98 | locus YDL035C, strain GPR1, hits give low values 1.02 | locus YDL040C, strain nat1, hits give low values 0.982 | locus YDL074C, strain BRE1, hits give low values 1.01 | locus YDL101C, strain DUN1, hits give low values 1 | locus YDL134C, strain PPH21, hits give low values 1.01 | locus YDL185W, strain tfp1, hits give low values 0.996 | locus YDL192W, strain arf1, hits give low values 0.997 | locus YDR001C, strain nth1, hits give low values 0.975 | locus YDR069C, strain doa4, hits give low values 1.01 | locus YDR101C, strain arx1, hits give low values 0.983 | locus YDR137W, strain rgp1, hits give low values 0.972 | locus YDR150W, strain NUM1, hits give low values 1.01 | locus YDR159W, strain sac3, hits give low values 1.02 | locus YDR162C, strain NBP2, hits give low values 1 | locus YDR195W, strain ref2 0.96 | locus YDR297W, strain sur2, hits give low values 0.998 | locus YDR318W, strain mcm21, hits give low values 0.999 | locus YDR334W, strain swr1, hits give low values 0.969 | locus YDR335W, strain msn5, hits give low values 0.971 | locus YDR388W, hits give low values 1.01 | locus YDR392W, strain spt3, hits give low values 0.973 | locus YDR502C, strain sam2, hits give low values 1.02 | locus YEL003W, strain gim4, hits give low values 0.986 | locus YEL037C, strain rad23, hits give low values 0.969 | locus YEL061C, strain CIN8 (second series), hits give low values 0.981 | locus YEL061C, strain CIN8, hits give low values 1 | locus YER015W, strain faa2, hits give low values 0.977 | locus YER016W, strain bim1, hits give low values 0.965 | locus YER110C, hits give low values 0.991 | locus YER111C, strain swi4, hits give low values 0.96 | locus YER155C, strain BEM2 (second series), hits give low values 0.965 | locus YER155C, strain BEM2, hits give low values 0.995 | locus YER167W, strain BCK2, hits give low values 0.995 | locus YFR010W, strain ubp6, hits give low values 1 | locus YGL078C, strain dbp3, hits give low values 1 | locus YGL086W, strain mad1, hits give low values 0.998 | locus YGL167C, strain pmr1, hits give low values 0.98 | locus YGL173C, strain kem1, hits give low values 0.968 | locus YGL227W, strain vid30, hits give low values 0.985 | locus YGL240W, strain doc1, hits give low values 0.998 | locus YGL248W, strain PDE1, hits give low values 1 | locus YGL253W, strain hxk2, hits give low values 0.957 | locus YGR078C, strain PAC10, hits give low values 1 | locus YGR135W, strain pre9, hits give low values 0.994 | locus YGR229C, strain SMI1, hits give low values 1.02 | locus YGR252W, strain gcn5, hits give low values 1 | locus YHR013C, strain ard1, hits give low values 0.95 | locus YHR027C, strain rpn1, hits give low values 0.984 | locus YHR030C, strain SLT2, hits give low values 1 and 0.979 | locus YHR079C, strain IRE1 (second series), hits give low values 0.999 | locus YHR079C, strain IRE1, hits give low values 0.976 | locus YHR094C, strain hxt1, hits give low values 0.996 | locus YHR129C, strain ARP1, hits give low values 0.999 | locus YHR142W, strain chs7, hits give low values 0.968 | locus YHR200W, strain rpn10, hits give low values 1 | locus YIL066C, strain RNR3, hits give low values 1.02 | locus YIL073C, strain SPO22, hits give low values 1.04 | locus YIL125W, strain kgd1, hits give low values 1 | locus YIR030C, strain dcg1, hits give low values 0.998 | locus YJL092W, strain hpr5, hits give low values 0.984 | locus YJL095W, strain BCK1 (second series), hits give low values 0.974 | locus YJL095W, strain BCK1, hits give low values 1 and 0.989 | locus YJL115W, strain asf1, hits give low values 0.977 | locus YJL129C, strain trk1, hits give low values 0.983 | locus YJL134W, strain LCB3, hits give low values 1 | locus YJL154C, strain vps35, hits give low values 0.975 | locus YJL164C, strain tpk1, hits give low values 0.989 | locus YJL166W, strain qcr8, hits give low values 1.02 | locus YJL168C, strain set2, hits give low values 0.997 | locus YJL187C, strain SWE1 (second series), hits give low values 1.01 | locus YJR043C, strain POL32, hits give low values 1 | locus YJR066W, strain TOR1, hits give low values 0.929 | locus YJR075W, strain HOC1, hits give low values 1.01

Source: PubChem BioAssay AID1159580 (chemical genetic matrix, 2015)
